# Most compounds without a hit are left out; they make up all but 4.8% or so of the library.
# ATXN viability – reduces viability in counter-screen for ATXN expression inhibitors | S2 cells (HEK-293 line with an ATXN2-luciferase reporter) viability, CellTiter-Fluor protease fluorescence, 24 h | Potency, µM (doses to about 56.7 µM), most hits filed as cytotoxic | hit rate 0.49% among 400,000 | AID 651635; note: potency is the fitted concentration of half-maximal effect; nearly all actives have a fitted effect of over 40% in size
# ATXN2 expr inh – inhibitors of ATXN2 expression; HEK-293 ATXN2-luciferase reporter, luminescence, 24 h; AID 1745845; Potency, µM (highest dose often 57 µM), inactives show at the highest dose activity change, negative = inhibition, usual class: inhibitors; hit rate 0.72% among 360,000; note: potency is the fitted concentration of half-maximal effect; % is set by controls: 0 for no effect and ±100 for the full control effect; nearly all actives have a fitted effect of over 55% in size
#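 ATXN2-luciferase reporter cells (luciferase flanked by upstream and downstream ATXN2 gene portions) were treated 24 h at 37 °C with compounds at up to 57 uM. SteadyGlo luminescence gave expression; GF-AFC fluorescence gave viability.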
# DRD3 antagonist – blocks the human D3 dopamine receptor; D3R cells, DiscoveRx beta-arrestin luminescence, antagonist mode; stronger effect = lower value; max response, negative = inhibition, %; hit rate 2.5% among 360,000; in the data active = max response below about -50%; inconclusive = no clear call, values can overlap the other calls; note: % is set by controls: 0 for no effect and ±100 for the full control effect
# Target sequence (P35462 whole entry, looked up): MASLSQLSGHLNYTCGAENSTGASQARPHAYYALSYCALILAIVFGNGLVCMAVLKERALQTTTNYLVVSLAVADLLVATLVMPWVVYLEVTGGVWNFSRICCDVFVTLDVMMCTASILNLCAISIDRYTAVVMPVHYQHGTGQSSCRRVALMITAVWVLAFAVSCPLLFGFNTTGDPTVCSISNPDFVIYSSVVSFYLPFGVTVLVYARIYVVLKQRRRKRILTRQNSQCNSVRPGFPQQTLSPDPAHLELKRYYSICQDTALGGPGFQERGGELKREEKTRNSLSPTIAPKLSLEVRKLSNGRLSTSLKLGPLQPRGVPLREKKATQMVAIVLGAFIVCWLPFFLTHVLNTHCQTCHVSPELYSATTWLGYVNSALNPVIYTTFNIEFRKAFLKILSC
#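 Cells plated overnight at 1500 cells/well, then exposed to library compounds with dopamine controls for 90 minutes at 37 degrees C. DiscoveRx reagent added for 30–60 minutes at room temperature; luminescence read, quantitative HTS format.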
# D3 ag – activates the human D3 dopamine receptor | AID 652048 | D3R DiscoveRx beta-arrestin cells, luminescence, 90 min | max activation, % | hit rate 0.58% among 410,000; in the data active = max activation above about 30%; note: 0% is about no effect
#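 Cells at 1500/well, incubated overnight, then treated with pinned compounds (dopamine as control) for 90 min at 37 degrees C. DiscoveRx reagent added for 30 - 60 minutes at room temperature; luminescence read.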
# HepG2 viability – counter-screen for TGF-b inhibitors: cytotoxicity in HepG2 cells; HepG2 CAGA-GFP viability, ATP luminescence, 18 h; Potency, µM (doses to about 46.1 µM), inactives show top-dose activity change, negative = cytotoxicity, hits mostly cytotoxic; hit rate 0.76% among 410,000; AID 588856; note: potency is the fitted concentration of half-maximal effect
#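 HepG2 CAGA-GFP cells (1000/well, DMEM with 1% FBS) received compound, then TGF-beta at 500 pg/mL final, and were incubated 18 hours at 37 degrees C. Viability was read by CellTiter-Glo luminescence. Media-only wells were set as complete cell-killing and DMSO as no toxicity.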
# TGFb SMAD3 inh – blocks TGF-b signaling; HepG2 CAGA-GFP TGF-b/SMAD3 reporter, GFP fluorescence, 18 h; TGF-beta stimulated, 500 pg/mL final; Potency, µM (doses to about 46.1 µM), for the others: top-dose activity, negative = inhibition, hits mostly inhibitors; hit rate 1.2% among 410,000; note: potency is the fitted concentration of half-maximal effect; % is set by controls: 0 for no effect and ±100 for the full control effect; nearly all actives have a fitted effect of over 65% in size
#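 Smad-responsive CAGA-GFP expression was quantified in HEPG2 cells exposed to compounds and 500 pg/mL final TGF-beta for 18 h at 37 degrees C; unstimulated wells defined full inhibition.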
# * marks the source's active call; other numbers are inactive results; i = inactive; ? = inconclusive; / = no result shown; [ ] = dose if it differs, or a comment. Unless noted, calls come from the whole dose curve; as a rule, active = well fitted curve in the direction sought with a large enough effect; inconclusive = small, poorly fitted or top-dose-only effect, or another doubt; inactive = no such curve, though single readings can be large; an effect the other way counts as inactive or inconclusive.
SMILES,ATXN viability,ATXN2 expr inh,DRD3 antagonist,D3 ag,HepG2 viability,TGFb SMAD3 inh
C=CC[C@]1(O)CC[C@H]2[C@@H]3CCC4=CC(=O)CCC4=C3C=C[C@@]21C,i,1%,/,18,/,/
C=CCn1c(O)c(N=Nc2c(C)n(C)n(-c3ccccc3)c2=O)c(=O)[nH]c1=S,?,?,-57*,-14,11%,1%
CCC(C)N1CCN(C(=O)Cc2ccccc2)CC1 (configuration not stated),i,2%,-65*,-19,-20%,19%
c1ccc(CN2CCNCC2)cc1,i,21%[222 µM],/,-8,/,/
Cc1ccc(-n2nc3c(=O)n(CC(=O)NCC(C)c4ccccc4)nc(C)c3c2C)cc1 (configuration not stated),?,-27%,/,-5,-13%,-26%
C[n+]1ccc(-c2ccccc2)c2ccccc21,?,-14%,-20,-2,-18%,?
COc1ccc(C(=O)NCCn2cc(SC(C)c3ccccc3)c3ccccc32)cc1OC (configuration not stated),?,?,/,2,-20%,?
CCOc1ccc(CN(CCc2ccc3c(c2)OCO3)Cc2cc(OC)ccc2O)cc1,i,-4%,/,-14,-47%,?
CN(C)c1ccc(/C=C/C=C/c2sc3ccccc3[n+]2C)cc1,?,?,-19,-8,-20%,8.9µM*
CCOC(=O)[C@]12Cc3cc(OC)ccc3[C@H]1N(Cc1ccccc1)C(=O)c1cc(F)c(F)cc12,i,-15%,-18,-13,-8%,?
CCOc1ccc2c3c1O[C@H]1[C@@H](O)C=C[C@H]4[C@@H](C2)N(C)CC[C@@]341,/,/,/,2,/,/
Cc1ccccc1C1CC(=O)Nc2ccc3ccccc3c21 (configuration not stated),?,-21%,/,0,-25%,13µM*
Cc1cc(/C=C/c2ccnc3ccccc23)ccc1N(CCCl)CCCl,/,/,/,/,-22%,-9%
CC(C)(C)c1cc([N+](=O)[O-])cc(C(C)(C)C)c1O,?,?,-16,-4,-40%,7.9µM*
C[C@H]1CC[C@@H]2[C@@H](C)[C@H]3[C@H](C[C@H]4[C@@H]5CC=C6CC(O[C@@H]7O[C@H](CO)[C@H](O)[C@H](O[C@@H]8O[C@H](CO)[C@@H](O)[C@H](O)[C@H]8O)[C@H]7O[C@H]7O[C@@H](C)[C@H](O)[C@@H](O)[C@H]7O)CC[C@]6(C)[C@H]5CC[C@]34C)N2C1 (some centres not stated),/,/,/,-1,/,/
COc1nc(NC(C)C)nc(N(C#N)CN2C(=O)c3ccccc3S2(=O)=O)n1,i,-8%,-58*,-3,-11%,?
CN1CCCC(C(=O)c2ccccc2)C1 (configuration not stated),i,-2%,-22,16,-7%,-3%
COc1ccc(CNC(=O)Cn2c(=O)oc3cc(S(=O)(=O)N4CCCCCC4)ccc32)cc1,/,/,/,2,-36%,-2%
CCOc1ccc(C2C(C#N)=C(N)Oc3c2c(=O)oc2ccccc32)cc1 (configuration not stated),i,-3%,-1,1,2%,5%
CCOc1cc(CNCCc2c[nH]c3ccccc23)cc(Cl)c1OCC,?,?,-76*,-29,-117%,?
O=C(CCl)Nc1nccs1,?,/,3,2,11µM*,11µM*
O=c1c2ccccc2nc(-c2cccs2)n1-c1ccccc1,i,-4%,2,1,-3%,-12%
Clc1ccc2[nH]c3c(c2c1)CCNC3,i,?,-70*,-17,-19%,-11%
CC(Cc1ccccc1)N(C)Cc1ccco1 (configuration not stated),i,0%,/,/,/,/
Oc1ccc2c3c1O[C@H]1[C@@H](O)CC[C@@]4(O)[C@@H](C2)N(CC2CCC2)CC[C@]314,i,4%,10,4,-1%,21%
SMILES,ATXN viability,ATXN2 expr inh,DRD3 antagonist,D3 ag,HepG2 viability,TGFb SMAD3 inh
COC(=O)C1=C(c2ccc(Cl)c(C(F)(F)F)c2)C[C@@H]2CC[C@H]1N2C(=O)N1CCC(C)CC1,i,3%,-50*,-46,-28%,?
C[C@@H]1CC[C@@]2(OC1)O[C@H]1C[C@H]3[C@@H]4CC=C5C[C@@H](O[C@@H]6O[C@H](CO)[C@@H](O[C@@H]7O[C@@H](C)[C@H](O)[C@@H](O)[C@@H]7O)[C@H](O)[C@@H]6O[C@@H]6O[C@@H](C)[C@H](O)[C@@H](O)[C@@H]6O)CC[C@]5(C)[C@@H]4CC[C@]3(C)[C@@H]1[C@H]2C,/,12µM*,/,/,/,/
CC(=O)OC1C(=O)OCC23CCC4(C)OC4C2OC2CC(OC(=O)C=CC=CC(=O)OCCC1C)C3(C)C21CO1 (configuration not stated),0.03µM*,?,6,0,-26%,-63%
CCC(=O)O[C@H]1[C@@H](N2CCCCC2)C[C@H]2[C@@H]3CC[C@H]4C[C@H](OC(C)=O)[C@@H](N5CCCCC5)C[C@]4(C)[C@H]3CC[C@@]21C,?,/,/,-15,/,/
CN1CCN(Cc2cc(C(C)(C)C)c(O)c(C(C)(C)C)c2)CC1,i,-5%,-82*,-9,8%,5%
c1ccc(-c2ccc(-c3n(-c4ccccn4)c4ccccc4[n+]3-c3ccccn3)cc2)cc1,?,/,3,1,-7%,18µM*
Cc1cc(C(C#N)c2ccc(Cl)cc2)c(Cl)cc1NC(=O)c1cc(I)cc(I)c1O (configuration not stated),?,?,14,14,-57%,?
COCCCN1Cc2ccccc2C1=N,i,-8%,-9,-9,-4%,20%
Cc1ccc(S(=O)(=O)N(C)C[C@H]2Oc3cc(Br)ccc3S(=O)(=O)N([C@H](C)CO)C[C@H]2C)cc1,?,?,10,-3,-22%,?
c1ccc2c(c1)[IH]c1ccccc1-2,?,7.9µM*,0,-6,-47%,4.5µM*
C=CC[C@]1(O)CC[C@H]2[C@@H]3CCC4=CCCC[C@@H]4[C@H]3CC[C@@]21C,/,/,/,1,/,/
COc1ccc2[nH]cc(CCNCc3cccnc3)c2c1,i,1%,4,-15,-5%,2%
CN1CCC(OC(=O)c2ccccc2)CC1,?,/,6,1,-4%,-15%
CCCCCCn1c(N)c(C(=O)NCCN2CCOCC2)c2nc3ccccc3nc21,i,-15%,-9,8,-89%,16µM*
O=C(c1cccc2ccccc12)C1CCCN(Cc2ccon2)C1 (configuration not stated),i,-20%,-68*,-31,2%,-6%
CN1CCc2nc(SCc3ccccc3Br)c(C#N)cc2C1,i,/,-81*,-11,-27%,?
